From PubChem BioAssay AID588405 (Sanford-Burnham Center for Chemical Genomics, 2011)
About 6,200 (1.7%) of roughly 360,000 compounds were called active.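 How the source made its calls: active means inhibition of at least 50% at 20 µM; inactive means the rest.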 Only a selection was taken, and actives are over-represented in it overall.

Experiment: inhibition of PEG-3 promoter activity – cell-based, HeLa, luciferase luminescence, primary screen (AID 588405)
Settings: HeLa PEG-Prom luciferase reporter, overnight, at 20 µM, active compounds read high
In the case of `O=C(C1CCN(c2nnc(-n3cccc3)s2)CC1)N1CCc2ccccc2C1`, the inhibition is reported as 14.8% (inactive).
In the case of `CC(C)[C@@H]1NC(=O)c2cc([N+](=O)[O-])cc(I)c2NCCC[C@@H](C(=O)NC(CC(=O)O)C(N)=O)NC(=O)[C@H](CO)NC1=O` (some centres undefined), the inhibition is reported as 95.8% (active).
In the case of `O=C(Cc1csc(Nc2nc(=S)[nH]c3ccccc23)n1)NCCCN1CCN(c2cccc(Cl)c2)CC1`, the inhibition is reported as 53.1% (active).
For `Cc1nc(C(F)(F)F)ccc1C(=O)N1CCC1(C)C(=O)NS(=O)(=O)c1ccccc1` (centres undefined), the inhibition was 11.6% (inactive).
In the case of `CC(=O)Nc1cccc(-c2cc(NC=O)c3ncc(-c4ccc(F)c(Cl)c4)n3c2)c1`, the inhibition is reported as 40.1% (inactive).
With `CC(=O)OC[C@@H]1CN(Cc2ccccc2)C[C@H](n2cnc3c(NCc4ccco4)ncnc32)O1` the inhibition was 4.43% (inactive).
In the case of `O=c1[nH]c2ccc(S(=O)(=O)N3CCCC3)cc2[nH]1`, the inhibition is reported as 3.24% (inactive).
For `COc1ccc(NC(=O)Cn2c(-c3ccc(OC)cc3)cn(-c3ccc(C)cc3)c2=O)cc1`, the inhibition was -103% (inactive).
For `COc1ccc(S(=O)(=O)NC(=O)C2(C)CCN2C(=O)c2ccccc2CCc2ccccc2)cc1` (centres undefined), the inhibition was -1.34% (inactive).
In the case of `CN1OC[C@@H]2CN(S(=O)(=O)c3cccc4ccccc34)[C@H](c3ccc(N4CCCCC4)cc3)C[C@@H]21`, the inhibition is reported as -9.16% (inactive).
For `Cc1ccc2nc(-c3ccc(Br)cc3)cn2c1`, the inhibition was 55.6% (active).
For `Cn1c(=O)[nH]c(=O)c2c1nc(N1CCN(C(c3ccccc3)c3ccccc3)CC1)n2CCO`, the inhibition was 74.6% (active).
With `CCOC(=O)C1=C(CCc2ccccc2)NC(=O)NC1c1ccc2ccccc2c1` (centres undefined) the inhibition was 40.3% (inactive).
For `CC(C)Oc1cc(F)ccc1-c1cc(C(=O)Nc2ccc(F)cc2)[nH]n1`, the inhibition was -30.2% (inactive).
With `CC1C(=O)N(Cc2ccccc2)c2ccccc2N1C(=O)c1ccccc1` (centres undefined) the inhibition was 21.3% (inactive).
In the case of `O=S1(=O)CCN(C2CCCCCCCCCCC2)CC1`, the inhibition is reported as 0.61% (inactive).
With `CSc1nnnn1-c1c(C)cc(C)cc1C` the inhibition was 7.96% (inactive).
For `COc1cccc(-c2cc3nc(NCc4ccccc4OC)n(C)c(=O)c3s2)c1`, the inhibition was -50% (inactive).
In the case of `CCN(C(=O)CN1C(=O)/C(=C/c2ccc(F)cc2)SC1=S)C1CCS(=O)(=O)C1` (centres undefined), the inhibition is reported as -2.93% (inactive).
For `Cc1sc2ncn(CC(=O)NCCCC(=O)N(C)Cc3ccccc3)c(=O)c2c1C`, the inhibition was 8.27% (inactive).
For `COc1cc(NC(=O)c2cc(-c3ccc(F)cc3OC(C)C)n[nH]2)cc(OC)c1OC`, the inhibition was 33.7% (inactive).
In the case of `CC[C@H]1CN2CCc3cc(OC)c(OC)cc3[C@@H]2C[C@@H]1C[C@H]1NCCc2cc(OC)c(OC)cc21`, the inhibition is reported as 95% (active).
With `COc1cccc(-c2cnc(C(O)c3ccccc3OC)[nH]2)c1` (centres undefined) the inhibition was -9.16% (inactive).
With `CCCCNc1c(-c2cccc(Sc3ccc(OC)cc3)c2)nc2ccccn12` the inhibition was 92.9% (active).
With `O=[N+]([O-])/C(N=Nc1ccccc1)=N\Nc1ccccc1` the inhibition was -2.71% (inactive).
For `OCCc1ccc(NCCc2ccco2)cc1`, the inhibition was -123% (inactive).
In the case of `Cc1cccc(-n2ncc(Cl)c(Cl)c2=O)c1`, the inhibition is reported as 109% (active).
For `COC(=O)Cn1nc(-c2ccccc2)c2cc(Cl)ccc21`, the inhibition was 13.3% (inactive).
With `COc1ccc(OC)c(NC(=O)c2cc(-c3cc(F)ccc3OCC3CCCO3)n[nH]2)c1` (centres undefined) the inhibition was 25.5% (inactive).
For `COc1ccc(C)cc1NC(=O)CCS(=O)(=O)c1cccc2nonc12`, the inhibition was -14.4% (inactive).
With `CC(=O)Nc1cccc(-c2cc3nc(NCc4cccnc4)n(C)c(=O)c3s2)c1` the inhibition was -27.3% (inactive).
For `CCN(C(=O)COc1ccc(C(=O)c2ccccc2)cc1)c1ccccc1`, the inhibition was 2.39% (inactive).
For `CC1(C(=O)Nc2cccc3cccnc23)CCN1C(=O)CCC1CCCC1` (centres undefined), the inhibition was 10.3% (inactive).
For `CCCNC(=O)C1(C)CCN(Cc2csc(-c3ccc(Cl)cc3)n2)C1` (centres undefined), the inhibition was -23.7% (inactive).
For `CC(C)c1cccc(-c2csc(C(O)c3ccccc3)n2)c1` (centres undefined), the inhibition was -103% (inactive).
In the case of `CC(C)n1cnc2c(Nc3cccc(Cl)c3)nc(N(CCO)CCCO)nc21`, the inhibition is reported as 96.1% (active).
With `C/C(=N\NC(=O)c1ccccc1F)c1ccccn1` the inhibition was -1.8% (inactive).
For `O=C(c1ccc(F)cc1)c1c[nH]c(C(=O)NCc2cccnc2)c1`, the inhibition was 18% (inactive).
For `COc1cccc(-c2cccc(NC(=O)C3CCN(C4CCC4)CC3)c2)c1`, the inhibition was 9.5% (inactive).
In the case of `CCOC(=O)c1c(NC(=O)c2ccc(S(=O)(=O)N(C)CC3CCCO3)cc2)sc2c1CC(C)(C)NC2(C)C` (centres undefined), the inhibition is reported as 85.8% (active).
For `CN(C)CCN1CCN(c2cc(-c3cccc(Cl)c3)nc3ccnn23)CC1`, the inhibition was 7.56% (inactive).
For `COCCNc1nc(NCc2ccc(NC(C)=O)cc2)c2sccc2n1`, the inhibition was 20.4% (inactive).
With `O=c1c2sccc2nc(SCc2cc(=O)n3ccccc3n2)n1-c1ccc(Br)cc1` the inhibition was 40.8% (inactive).
With `CCCOc1ccc(F)cc1-c1cc(C(=O)Nc2ccc(F)cc2)[nH]n1` the inhibition was -8.32% (inactive).
For `C#Cc1cc(N2CCN(C(=O)c3ccoc3)CC2)n2nc(-c3cccc(Cl)c3)cc2n1`, the inhibition was 79.3% (active).
In the case of `Cc1cccc(NC(=O)Cn2cc(C(=O)c3ccco3)c3ccccc32)c1`, the inhibition is reported as 8.59% (inactive).
For `FC(F)(F)c1ccccc1Cc1c(-c2ccccc2)nc2c3ccccc3ccn12`, the inhibition was -34.1% (inactive).
With `Cc1cc2oc3ccc(NCCC4CCCN4C)cc3c(=O)c2cc1C` (centres undefined) the inhibition was 103% (active).
In the case of `O=C(Nc1cccc(O)c1)c1ccc(C(=O)c2ccccc2)o1`, the inhibition is reported as -268% (inactive).
For `Cc1ccc(-c2ccc(=O)n(Cc3ccc(F)cc3Cl)n2)cc1`, the inhibition was 2.87% (inactive).
For `CCNC(=O)C1(C)CCN(C(=O)c2ccccc2)C1` (centres undefined), the inhibition was -7.38% (inactive).
In the case of `CN(C)CCCn1c(=O)n(Cc2ccccc2)c(=O)c2c3c(sc21)CCCCC3`, the inhibition is reported as 89.8% (active).
In the case of `COc1ccc(NC(=O)/C(Cl)=C(/Cl)S(=O)Cc2ccc(C)cc2)cn1` (centres undefined), the inhibition is reported as 109% (active).
With `CC(=O)Nc1cccc(-c2ccnc3c2CC(C)(C(=O)NCc2ccccc2)O3)c1` (centres undefined) the inhibition was -22.6% (inactive).
For `CC1(c2ccccc2)CC(C)(C)N(C(=O)c2cc([N+](=O)[O-])cc([N+](=O)[O-])c2)c2ccccc21` (centres undefined), the inhibition was 16.3% (inactive).
For `CC(C)COC(=O)C1C2C=CC3(CN(C(C)c4ccc(Br)cc4)C(=O)C13)O2` (centres undefined), the inhibition was 6.1% (inactive).
For `CCN(CC)CCCNC(=O)Cn1cnc2sc(C)c(S(=O)(=O)N3CCN(c4ncccn4)CC3)c2c1=O`, the inhibition was -7.38% (inactive).
With `CCOC(=O)Nc1ccc2c(c1)N(C(=O)CN1CCN3CCCC3C1)c1ccccc1CC2` (centres undefined) the inhibition was 0.5% (inactive).
In the case of `COc1ccc(N2C(=O)NC(NS(=O)(=O)c3ccc(Cl)cc3)(C(F)(F)F)C2=O)cc1` (centres undefined), the inhibition is reported as 10.8% (inactive).
